# Test results from ChEMBL document CHEMBL3988442, “University of Dundee, Small-Polar-MMV Screening Library” (2021).
# The whole screen tested about 48,000 compounds, of which about 13,000 (27%) showed an effect of 50% or more. The list shows a part of the results.
# System: Wolbachia pipientis
# Experiment: Anti-Wolbachia Cell-Based Screen
# Type: functional
# Design: scale not given: in the data most compounds retested in dose-response had high values
# Settings: 5 µM
row,Compound,Percent Effect [%]
1,CCn1cnnc1CNC(=O)N1CCN(c2cccc(C)c2)CC1,81.4
2,COC[C@]12COC[C@H]1CN(S(=O)(=O)c1cccnc1)C2,6.326
3,CN(C)C(=O)C1(Oc2ccc(Cl)cc2)CCNCC1,-10.8
4,COc1ccc([C@@H]2CN(C(=O)CCn3cccn3)C[C@H]2NC(C)=O)cc1,10.72
5,Cc1nn(C)c(Cl)c1C1CCCN1C(=O)CCNc1ncccn1 (stereo unspecified),95.62
6,Cc1cc(Cl)c2c(c1)C1(NC(=O)c3cccnc3N1)C(=O)N2 (stereo unspecified),-1.916
7,CCc1nnc(CNC2CCCN(Cc3noc(C4CC4)n3)C2)o1 (stereo unspecified),121.7
8,CCC(=O)N1CCN(CCn2cccn2)c2ncccc2C1.O=C(O)C(F)(F)F,88.49
9,COc1cc(/C=C/c2ncc(C(=O)O)s2)cc(Cl)c1O,10.97
10,Cc1nnc2n1CCN(C(=O)C(OC1CCCC1)c1ccccc1)C2 (stereo unspecified),0.08716
11,Cc1cnc2n1CCN(C)C21CCN(CC2CC2)CC1.O=C(O)C(F)(F)F.O=C(O)C(F)(F)F.O=C(O)C(F)(F)F,2.342
12,Cc1cc(C)nc(N2CC=C[C@@H]2C(=O)NCc2ccc3c(c2)OCO3)n1.Cl,87.31
13,CCc1nc2c(c(N3CCOCC3)n1)CCN(C(=O)c1ccon1)CC2,0.9669
14,COCCCN(C)c1nc(-c2ccncc2)nc2c1CCN(C(C)=O)C2,7.228
15,O=C(NCc1ccccn1)c1cncc(C2CCCN2)n1 (stereo unspecified),138.1
16,O=C(NCCn1cnc(C2CCCC2)cc1=O)c1ccc(=O)[nH]n1,-1.303
17,c1csc(CCNC2CCc3ncnn3C2)c1 (stereo unspecified),-10.08
18,CS(=O)(=O)CCOCCNc1ccc2ccc(F)cc2n1,5.905
19,COc1ccc(CN2C[C@@H]3CN(Cc4cccnc4)CCO[C@@H]3C2)cc1.O=C(O)C(F)(F)F.O=C(O)C(F)(F)F.O=C(O)C(F)(F)F,13.72
20,Cc1nc(CCCNC(=O)C2CC(=O)N(C3CCCC3)C2)sc1C (stereo unspecified),-46.61
21,COc1ccc(C(=O)N(C)Cc2ncc(C)c(OC)c2C)c(OC)c1,77.44
22,O=C(Nc1cccnc1-n1cncn1)N(C1CCCC1)C1CC1,-11.98

row,Compound,Percent Effect [%]
1,Cl.Cn1ncc2c1CCCC2NCc1ccc(Br)s1 (stereo unspecified),-6.912
2,O=C(c1ccc(Cl)cc1)N1CCC(N2CCNC2=O)CC1,109.7
3,Cc1ccc2cccc(S(=O)(=O)N(C)CC3CCN(C)C3)c2n1 (stereo unspecified),116.7
4,Cc1ccc(CN2CCc3c(C(=O)N(C)C)n[nH]c3C2)o1,-11.98
5,CN(Cc1ccco1)c1ccc(C(=O)NCCCc2ccccn2)cn1,-0.2765
6,CN(C)c1nc2c(c(N(C)C)n1)CCN(C(=O)CN1C[C@@H]3CC[C@H]1C3)C2,-4.711
7,O=C(c1ccc(C(F)(F)F)cc1)N1C[C@@H](CN2CCCCC2)[C@@H](CO)C1,-17.56
8,CC(C(=O)N(C)Cc1noc(C2CCC2)n1)N1CCc2ccccc2C1 (stereo unspecified),96.98
9,O=C(CNC(=O)c1c[nH]c2ccccc12)NCCCn1ccnc1,13.72
10,Cc1ccc(-c2noc([C@@H]3C[C@H](NC(=O)NC(C)C)CN3C)n2)cc1,-7.192
11,CCC(C(=O)NCc1nc(C)cc(C(F)(F)F)n1)n1cccn1 (stereo unspecified),86.37
12,CN(C)S(=O)(=O)N1CCCC(C)(c2ncc(C(N)=O)s2)C1 (stereo unspecified),191.5
13,CCOc1ccc(-c2c(-c3ccccc3)ncn2C2CCNC2)cn1 (stereo unspecified),5.482
14,CC(C)c1ccc(-c2nonc2N)cc1,135.4
15,CN1C[C@@H](C(=O)NC(C)(C)C)[C@@]2(CCc3ccccc3C(=O)N2)C1,141.5
16,Cc1nc(N2CCN(C(=O)C(C)(C)C)CC2)cc(-n2cnc(C)c2C)n1,-0.05678
17,O=C(COc1cccnc1)N1CCCC(n2cccn2)C1 (stereo unspecified),-8.892
18,Cc1cc(C)cc(C2(C(=O)NCC(C)CN3CCCC3=O)CC2)c1 (stereo unspecified),2.33
19,COc1ccc2nc(C[C@@H]3C[C@@H](C(C)C)[C@H](CN)C=C3C)[nH]c2n1,16.51
20,O=C(CC1CC2(CCNCC2)c2ccccc21)NCC1CC1 (stereo unspecified),105
21,CC(C)Cc1cc(C(=O)N2CCCN(c3ncccn3)CC2)[nH]n1,-10.26
22,CC(C)Oc1cccc(C(O)CNC(=O)NCc2cccs2)c1 (stereo unspecified),-2.917

row,Compound,Percent Effect [%]
1,O=C(NCc1cscn1)NC1CCN(c2ncccc2Cl)C1 (stereo unspecified),-8.414
2,CC(C)N1[C@@H](C(=O)NCCN(C)C)C[C@H]2CN(c3ncccn3)C[C@H]21.O=C(O)C(F)(F)F.O=C(O)C(F)(F)F.O=C(O)C(F)(F)F,-8.926
3,CN1CCN(CC2(O)CCN(C(=O)CCc3ccccc3F)C2)CC1 (stereo unspecified),132.9
4,O=C1CCNC(=O)N1CC(=O)N1CCC1c1ccc(F)cc1 (stereo unspecified),13.18
5,Cc1ccccc1C(C)(C)CNC(=O)CCSc1nnnn1C,-6.777
6,CCCc1n[nH]c(C2CN(C(=O)C3=COCCC3)CCO2)n1 (stereo unspecified),-2.018
7,CN(C)C1CCN(C(=O)NCc2ccccc2Cn2cncn2)CC1,-21.25
8,CN(C)c1cccc(C(=O)Nc2cnn(Cc3ccncc3)c2)c1,11.2
9,N#Cc1c(Cl)nsc1N1CCN(CC2CCCCC2)CC1,3.475
10,CN(C)c1ccc(C(CNS(=O)(=O)c2cccs2)N2CCCC2)cc1 (stereo unspecified),108.3
11,CC(=O)CN1CCC2(CC1)c1ccccc1[C@@H](N1CCSCC1)[C@@H]2O,-3.937
12,O=C(NC[C@H]1OC[C@@H](NCc2ccccc2)[C@@H]1O)Nc1ccccc1,-15.87
13,CN(C)C(=O)CO[C@@H]1CN(Cc2ccccc2)[C@@H]2CCCO[C@@H]21,-2.745
14,CCOc1ccc(CNC2CCCN(c3cccnn3)C2)cc1OC (stereo unspecified),-5.556
15,CCCN1CCCN(C(=O)c2ccc(Oc3cccnc3)cc2)CC1,1.766
16,O=C(NCCCOCC1CC1)Nc1ccc(F)cc1,3.334
17,CC(CC(=O)O)CC(=O)Nc1sc2c(c1C(N)=O)CCc1ccccc1-2 (stereo unspecified),127.8
18,O=C(N1CCCC1)N1CCC2(CC1)CN(c1cccnc1)C(=O)CO2.O=C(O)C(F)(F)F,93.48
19,Cc1cc(C)n(CCNCc2cc(-c3ccc(Cl)cc3)c[nH]c2=O)n1,101
20,CC(=O)N1CC[C@H]2CC(=O)N(C3CC3)CC[C@H]2C1,-2.772
21,CC(=O)N1CCC(Cc2cnc(-c3c(C)nn(C)c3C)cn2)CC1,190.1
22,CC(C)(NC(=O)C1CCN(C2CCCCC2)CC1)c1nnc(N)s1,3.743
